The results in this text go back to PubChem BioAssay (EPA / NIEHS).

“And” between values parts separate entries of the source, which are not always exact repeats. Identical values can stand only once. Results filed as inconclusive are left out. Where a structure was tested more than once in an assay, its records may differ in their call. The source made the active and inactive calls. The calls were made as follows: active = hit-call score of the fitted dose curve at least 0.9, where 1 is the maximum; inconclusive = response in the unintended direction; inactive = score below 0.9.

Chain of bovine Gamma-Aminobutyric Acid Type A Receptor Agonist (GABAR Agonist), GABRA1 (gene 780973) (P08219 whole entry, looked up): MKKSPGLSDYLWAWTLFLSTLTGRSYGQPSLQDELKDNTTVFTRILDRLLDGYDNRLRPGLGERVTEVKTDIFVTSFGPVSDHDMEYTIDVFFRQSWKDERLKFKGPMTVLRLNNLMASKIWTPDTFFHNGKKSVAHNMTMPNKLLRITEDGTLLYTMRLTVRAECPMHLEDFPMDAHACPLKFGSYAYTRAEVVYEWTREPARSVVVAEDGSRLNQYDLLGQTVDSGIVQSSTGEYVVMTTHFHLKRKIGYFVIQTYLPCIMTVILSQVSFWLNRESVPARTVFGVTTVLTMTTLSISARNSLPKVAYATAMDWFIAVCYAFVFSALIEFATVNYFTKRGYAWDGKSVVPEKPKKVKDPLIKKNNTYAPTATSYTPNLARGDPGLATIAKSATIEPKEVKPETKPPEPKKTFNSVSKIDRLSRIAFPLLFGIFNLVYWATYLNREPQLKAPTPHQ
Chain of chimpanzee Androgen Receptor (AR), AR (gene 747460) (O97775 whole entry, looked up): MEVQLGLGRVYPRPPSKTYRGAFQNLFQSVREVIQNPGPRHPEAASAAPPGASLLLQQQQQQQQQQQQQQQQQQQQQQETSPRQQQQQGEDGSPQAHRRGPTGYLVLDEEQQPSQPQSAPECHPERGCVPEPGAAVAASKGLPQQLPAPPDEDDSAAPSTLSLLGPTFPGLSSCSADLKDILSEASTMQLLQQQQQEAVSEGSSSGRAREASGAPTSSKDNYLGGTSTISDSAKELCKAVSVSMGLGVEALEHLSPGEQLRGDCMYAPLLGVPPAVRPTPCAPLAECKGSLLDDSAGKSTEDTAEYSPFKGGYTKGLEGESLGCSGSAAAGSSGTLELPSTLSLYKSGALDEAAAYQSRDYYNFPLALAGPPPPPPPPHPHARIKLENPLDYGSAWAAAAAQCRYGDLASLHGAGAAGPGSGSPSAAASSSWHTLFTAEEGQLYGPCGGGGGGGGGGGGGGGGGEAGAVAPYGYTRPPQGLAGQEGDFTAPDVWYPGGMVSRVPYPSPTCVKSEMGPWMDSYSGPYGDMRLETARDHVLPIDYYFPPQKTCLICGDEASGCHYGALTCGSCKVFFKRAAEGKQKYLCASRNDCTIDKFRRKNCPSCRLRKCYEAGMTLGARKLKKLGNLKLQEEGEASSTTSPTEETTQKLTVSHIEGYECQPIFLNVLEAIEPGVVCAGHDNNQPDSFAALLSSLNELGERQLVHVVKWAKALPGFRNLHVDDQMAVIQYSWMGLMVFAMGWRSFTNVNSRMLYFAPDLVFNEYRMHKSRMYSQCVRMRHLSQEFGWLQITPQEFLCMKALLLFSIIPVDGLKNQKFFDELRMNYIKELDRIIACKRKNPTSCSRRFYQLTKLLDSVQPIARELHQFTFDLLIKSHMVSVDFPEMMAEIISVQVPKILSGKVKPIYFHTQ
Chain of rat Peripheral-type Benzodiazepine Receptor (PBR), Tspo (gene 24230) (P16257 whole entry, looked up): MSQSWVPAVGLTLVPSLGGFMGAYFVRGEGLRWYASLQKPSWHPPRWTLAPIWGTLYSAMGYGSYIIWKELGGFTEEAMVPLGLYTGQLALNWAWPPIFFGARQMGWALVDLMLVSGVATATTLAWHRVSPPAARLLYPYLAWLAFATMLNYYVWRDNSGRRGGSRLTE

The target in one experiment is rat Peripheral-type Benzodiazepine Receptor (PBR), Tspo (gene 24230) (UniProt P16257). In words: NVS_MP_rPBR: NovaScreen (NVS) Membrane Protein Assay for rat Peripheral-type Benzodiazepine Receptor (PBR) (AID 2283335). The essentials:
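Competitive displacement of specific radioligand from rat kidney membrane PBR, read by filtration and scintillation after 1 h. Compounds first tested at 25 uM in duplicate, then in concentration series; signal loss relative to DMSO.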
On to `CCOP(=S)(NC(C)C)Oc1ccccc1C(=O)OC(C)C` (stereo unspecified), for which the compound was called inactive.
Take `CO/N=C(/C(=O)OC)c1ccccc1COc1ccccc1C`: the AC50 was 0.947 µM (active).
Same read-out and setting: with `Nc1ccc2ccccc2c1` the figure was 7.21 µM (active).
Regarding `O=P(OCC(Br)CBr)(OCC(Br)CBr)OCC(Br)CBr` (stereo unspecified), the half-maximal activity concentration (AC50) was 0.169 µM (active) and the outcome was inactive.
As to `N#Cc1c(-c2ccc(Cl)cc2)[nH]c(C(F)(F)F)c1Br`, the concentration at half-maximal activity (AC50) was 0.377 µM (active).
On the same count and under the same terms, next, `N#Cc1cc([N+](=O)[O-])ccc1N`: 25 µM (active); `O=S(=O)(c1ccc(O)cc1)c1ccc(O)cc1`: 4.76 µM (active).
As to `c1ccc2c(c1)Nc1ccccc1S2`, the call was inactive.
As for `C=CC(=O)OCC(CC)(COC(=O)C=C)COC(=O)C=C`, the AC50 was 25 µM (active).
On to `Nc1ccc([N+](=O)[O-])cc1Cl`, for which the call was inactive.
Turning to `CCCCOCCOP(=O)(OCCOCCCC)OCCOCCCC`, the AC50 is 7.47 µM (active) and 7.45 µM (active).
The same measure, in the same setting: with `Cc1ccc2c(c1N)C(=O)c1ccccc1C2=O` the figure was 1.4 µM (active); with `CCOP(=S)(OCC)SCn1nnc2ccccc2c1=O`, 9.51 µM (active).
In the case of `Cc1cc(C)c(C(=O)P(=O)(c2ccccc2)c2ccccc2)c(C)c1`, the outcome was inactive.
In the case of `O=P(Oc1ccccc1)(Oc1ccccc1)Oc1ccccc1`, the concentration at half-maximal activity (AC50) is 1.96 µM (active).
Take `CCCCC(CC)COP(=O)(Oc1ccccc1)Oc1ccccc1` (stereo unspecified): the AC50 is 2.93 µM (active) and the result was inactive.

System in another experiment: not listed separately
In words: NVS_IC_rCaBTZCHL: NovaScreen (NVS) Ion Channel Assay for Calcium Channel, Type L, Benzothiazepine Site (CaBTZCHL) (AID 2283337). The protocol:
NVS_IC_rCaBTZCHL is a biochemical, single-readout assay that uses extracted gene-proteins from Rat cortical membranes in a tissue-based cell-free assay. Measurements were taken 1.5 hours after chemical dosing in a 48-well plate.NVS_IC_rCaBTZCHL is one of one assay component(s) measured or calculated from the NVS_IC_rCaBTZCHL assay. It is designed to make measurements of radioligand binding, a form of binding reporter, as detected with scintillation counting signals by Filter-based radiodetection technology.Data from the assay component NVS_IC_rCaBTZCHL was analyzed into 1 assay endpoint. This assay endpoint, NVS_IC_rCaBTZCHL, was analyzed in the positive analysis fitting direction relative to DMSO as the negative control and baseline of activity. Using a type of binding reporter, loss-of-signal activity can be used to understand changes in the binding as they relate to the gene Cacna1a. Furthermore, this assay endpoint can be referred to as a primary readout, because the performed assay has only produced 1 assay endpoint. To generalize the intended target to other relatable targets, this assay endpoint is annotated to the ion channel intended target family, where the subfamily is calcium channel.
(§1) Binding assays used specific radioligands (tritiated, iodinated) with non-radioactive competitive displacement ligands in agonist or antagonist protocols (as indicated) and various reference compounds and inhibitors to titrate specific binding to receptors and transporters. Most enzyme assays (CYPs, kinases, phosphatases, proteases, HDACs) used recombinant protein and specific substrates (fluorescence mostly, some colorimetric and radioactive) and inhibitors, followed by a biochemical separation of substrate and product. All assays for the biochemical HTS were initially run in duplicate at a single concentration (10 uM for CYP450 assays and 25 uM for all others). […] Each assay was run with positive and negative controls, and concurrent controls on every plate. The follow-up (secondary) screen tested active chemical-pairs in concentration series, as well as a few additional assays not tested in the primary screen, some selected negative inactives, and several cases re-run in the concentration series for confirmatory purposes.
In the case of `CC(C)Nc1ccc(Nc2ccccc2)cc1`, the result was inactive.
Same read-out and setting: next, `CCCCOCCOP(=O)(OCCOCCCC)OCCOCCCC`: “inactive”.
Consider `Cc1ccc2c(c1N)C(=O)c1ccccc1C2=O`, for which the outcome was inactive.
On the same count and under the same terms, next, `CCCCC(CC)COP(=O)(Oc1ccccc1)Oc1ccccc1` (stereo unspecified): “inactive”.

The next experiment addresses bovine Gamma-Aminobutyric Acid Type A Receptor Agonist (GABAR Agonist), GABRA1 (gene 780973) (UniProt P08219). In words: NVS_LGIC_bGABAR_Agonist: NovaScreen (NVS) Ligand-Gated Ion Channel Assay for bovine Gamma-Aminobutyric Acid Type A Receptor Agonist (GABAR Agonist) (AID 2283338). The method, then:
NVS_LGIC_bGABAR_Agonist is a biochemical, single-readout assay that uses extracted gene-proteins from Bovine cerebellar membranes in a tissue-based cell-free assay. Measurements were taken 1 hour after chemical dosing in a 48-well plate.NVS_LGIC_bGABAR_Agonist is one of one assay component(s) measured or calculated from the NVS_LGIC_bGABAR_Agonist assay. It is designed to make measurements of radioligand binding, a form of binding reporter, as detected with scintillation counting signals by Filter-based radiodetection technology.Data from the assay component NVS_LGIC_bGABAR_Agonist was analyzed into 1 assay endpoint. This assay endpoint, NVS_LGIC_bGABAR_Agonist, was analyzed in the positive analysis fitting direction relative to DMSO as the negative control and baseline of activity. Using a type of binding reporter, gain-of-signal activity can be used to understand changes in the binding as they relate to the gene GABRA1. Furthermore, this assay endpoint can be referred to as a primary readout, because the performed assay has only produced 1 assay endpoint. To generalize the intended target to other relatable targets, this assay endpoint is annotated to the ion channel intended target family, where the subfamily is ligand-gated ion channel.
as §1
On to `O=C(O)C(Cl)Cl`, for which the result was inactive.
The same measure, in the same setting: next, `c1ccc2c(c1)Nc1ccccc1S2`: “inactive”.
Still for that read-out and setting: with `Nc1cc2c3c(c1)C(c1ccccc1)=N[C@@H](NC(=O)c1cccnc1)C(=O)N3CC2` the entry was “inactive”; with `O=P(Oc1ccccc1)(Oc1ccccc1)Oc1ccccc1`, “inactive”; with `CCCCN(CCCC)N=O`, “inactive”.

Another experiment has as its system NCBI gene 100848466. Nature of the experiment: NVS_NR_bPR: NovaScreen (NVS) Nuclear Receptor Binding Assay for bovine Progextron Receptor (PR) (AID 2283343).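 As to AC50: actives lower bound radioligand signal below DMSO meaning displacement of the label.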 The essentials:
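Steps: bovine uterine membranes were dosed with chemical alongside radioligand, incubated 18 hours, then radiodetected by scintillation counting. Initial testing used 25 uM in duplicate; confirmed actives were rerun as concentration series.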
On to `CCCCN(CCCC)SN(C)C(=O)Oc1cccc2c1OC(C)(C)C2`, for which the compound was classed as inactive.
As to `CCOP(=S)(Oc1ccc([N+](=O)[O-])cc1)c1ccccc1` (stereo unspecified), the AC50 was 10.4 µM (active).
Turning to `CSC(C)(C)C=NO`, the outcome was inactive.

For the next experiment, the target named is human Constitutive Androstane Receptor (CAR), NR1I3 (gene 9970) (UniProt Q14994). In words: NVS_NR_hCAR_Antagonist: NovaScreen (NVS) Nuclear Receptor Binding Assay for human Constitutive Androstane Receptor Antagonism (CAR) (AID 2283344). In outline: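 Single 25 uM duplicate primary screen, with concentration-series follow-up on actives. Cell-free binding format run in antagonist mode, TR-FRET signal taken 1 h post-dose; activity is signal loss relative to DMSO.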
Chain of human Constitutive Androstane Receptor (CAR), NR1I3 (gene 9970) (Q14994 whole entry, looked up): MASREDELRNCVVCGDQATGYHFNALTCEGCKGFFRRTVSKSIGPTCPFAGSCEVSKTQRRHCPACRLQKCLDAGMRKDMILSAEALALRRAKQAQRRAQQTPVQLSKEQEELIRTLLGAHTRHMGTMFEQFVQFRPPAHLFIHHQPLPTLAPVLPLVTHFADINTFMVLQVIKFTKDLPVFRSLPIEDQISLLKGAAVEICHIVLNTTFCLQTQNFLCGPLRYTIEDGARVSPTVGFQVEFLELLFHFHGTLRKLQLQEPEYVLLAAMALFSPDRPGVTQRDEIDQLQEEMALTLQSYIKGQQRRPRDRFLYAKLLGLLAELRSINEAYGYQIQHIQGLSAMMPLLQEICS
On to `CC(C)(C)OOC(C)(C)C`, for which the result was inactive.
Still for that read-out and setting: with `CCCN(CCC)c1c([N+](=O)[O-])cc(C(C)C)cc1[N+](=O)[O-]` the entry was “inactive”.
For `ClC1=C(Cl)C2(Cl)C3C(Cl)C(Cl)CC3C1(Cl)C2(Cl)Cl` (stereo unspecified), the compound was called inactive.

The next experiment has as its target chimpanzee Androgen Receptor (AR), AR (gene 747460) (UniProt O97775). Nature of the experiment: NVS_NR_cAR: NovaScreen (NVS) Nuclear Receptor Binding Assay for chimpanzee Androgen Receptor (AR) (AID 2283346). The essentials: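 Cell-free radioligand displacement using receptor protein extracted from Sf9/Sf21 cells; bound radioligand measured by scintillation counting 72 hours after chemical dosing. Loss of signal versus DMSO baseline indicates binding; primary screen single-concentration in duplicate at 25 uM, actives followed in concentration series.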
Turning to `CC1(C)CN=C(NN=C(/C=C/c2ccc(C(F)(F)F)cc2)/C=C/c2ccc(C(F)(F)F)cc2)NC1`, the concentration at half-maximal activity (AC50) is 25 µM (active).
With `O=S1(=O)OCC2C(CO1)C1(Cl)C(Cl)=C(Cl)C2(Cl)C1(Cl)Cl` (stereo unspecified), the call was inactive.
For the compound `O=P(OCC(Br)CBr)(OCC(Br)CBr)OCC(Br)CBr` (stereo unspecified), the AC50 was 21.8 µM (active).
On to `CCCCc1ccc(O)cc1`, for which the outcome was inactive.
As to `CCCCCCCc1ccc(O)cc1`, the outcome was inactive.
Still for that read-out and setting: with `O=NN1CCCC1` the entry was “inactive”.
For the compound `CCC(C)(C)c1ccc(O)cc1`, the AC50 was 25 µM (active).
On to `O=C(O)CF`, for which the result was inactive.
